Results published in ChEMBL document CHEMBL1157539, “Thousands of chemical starting points for antimalarial lead identification” (Nature, 2010).

Columns and labels:
Assay type in all cases: functional
Plasmodium falciparum [1] = assay: GSK_TCMDC: Inhibition of Plasmodium falciparum 3D7 in whole red blood cells, using parasite LDH activity as an index of growth. Test compounds present at 2uM
Plasmodium falciparum [2] = assay: GSK_TCMDC: Inhibition of Plasmodium falciparum Dd2 in whole red blood cells, using parasite LDH activity as an index of growth. Test compounds present at 2uM
HepG2 = assay: GSK_TCMDC: Percent inhibition of human HepG2 cell line. Test compounds present at 10uM.

Row | Compound | Inhibition (Plasmodium falciparum [1]) | Inhibition (Plasmodium falciparum [2]) | Inhibition (HepG2)
1 | O=S(=O)(c1ccccc1OC(F)(F)F)C1CC2CCC(C1)N2S(=O)(=O)c1cccc(C(F)(F)F)c1 (stereo not given) | 99% | 99% | 5%
2 | CCc1c[nH]c2c(N3CCCC3=O)cc(C(=O)N[C@@H](Cc3ccccc3)[C@H](O)CNC(C)(C)c3cccc(OC)c3)cc12 | 93% | 98% | 0%
3 | CON(CCCN(C)C)C(=N)N.Cl | 92% | 0% | 3%
4 | COc1ccc(NC(=O)Nc2ccc(-c3ccc(-c4nc5cccc(C)c5[nH]4)s3)cc2)cc1 | 100% | 96% | 74%
5 | CC(C)CCN1CCCN(Cc2cccc(C(=O)Nc3ccc(C(C)(C)C)cc3)c2)CC1.O=C(O)C(F)(F)F | 85% | 1% | 33%
6 | Cc1c(Cn2nc(Cl)c(N3CCNCC3)cc2=O)cccc1NC(=O)Nc1ccc(-c2ccccc2)cc1.O=C(O)C(F)(F)F | 80% | 29% | 96%
7 | O=C(NC1CCN(c2ccnc3cc(Cl)ccc23)C1)c1cccc(F)c1.O=C(O)C(F)(F)F (stereo not given) | 95% | 98% | 30%
8 | CN1CCCN(Cc2cccc(-c3cccc(NC(=O)c4cccc(Cl)c4)c3)c2)CC1.O=C(O)C(F)(F)F | 96% | 20% | 17%
9 | Cc1sc(NC(=O)c2ccc([N+](=O)[O-])cc2Cl)c(C(N)=O)c1C | 94% | 2% | 2%
10 | O=C(O)C(F)(F)F.OC1CCCN(Cc2ccc(-c3ccc(-c4nc5cc(F)ccc5[nH]4)s3)cc2)C1 (stereo not given) | 100% | 99% | 40%
11 | Cl.Fc1cc(Cl)ccc1Nc1ccnc2cc(-c3ccc(CN4CCNCC4)o3)ccc12 | 100% | 99% | 16%
12 | Cc1nc(NCc2ccccc2)cc(NCC(O)c2ccc(O)cc2)n1 (stereo not given) | 85% | 10% | 5%
13 | O=C(c1ccc(-c2cccc(-c3nc4cc(F)ccc4[nH]3)c2)cc1)N1CCCCC1CN1CCC(O)C1 (stereo not given) | 91% | 0% | 11%
14 | CN(C)Cc1ccc(-c2ccc(NC(=O)c3ccc4c(=O)n(Cc5ccccc5)cnc4c3)cc2)cc1 | 100% | 39% | 94%
15 | CCN(CC)CCN1C(=O)c2oc3ccc(Cl)cc3c(=O)c2C1c1ccc(SC)cc1 (stereo not given) | 98% | 6% | 0%
16 | CN(C)CCNC(=O)c1cc2c(-c3ccc(Cl)cc3)nn(C)c2s1 | 98% | 81% | 18%
17 | Cc1ccc(NC(=O)c2ccc3ncccc3c2)cc1OC1CCN(Cc2ccc(F)cc2)C1.O=C(O)C(F)(F)F (stereo not given) | 83% | 28% | 11%
18 | COCCN1CCC(CNCC(C)(C)c2nc(-c3ccc(Cl)c(O)c3)c(-c3ccncc3)[nH]2)CC1.Cl | 100% | 2% | 0%
19 | CC(C)NCC(=O)Nc1cccc(C(=O)Nc2cccc(C(F)(F)F)c2)c1 | 97% | 89% | 6%
20 | Cc1sc(C)c(C(F)(F)F)c1CNCCCNc1cc(=O)c2ccccc2[nH]1.Cl | 96% | 43% | 0%
21 | Cc1ccc2c(c1)NCC21CCN(C[C@@H](O)C2CCN(c3ccnc(Cl)c3)CC2)CC1C (stereo not given in full) | 87% | 69% | 46%
22 | CCOC(=O)c1ccc(-n2c(C)cc(C=C3SC(=Nc4ccccc4)N(C4CCCC4)C3=O)c2C)cc1 | 98% | 61% | 2%
23 | O=C(N1CCN(c2ccc(C(F)(F)F)cc2[N+](=O)[O-])CC1)C(Cl)(Cl)Cl | 100% | 99% | 29%
24 | Cc1ccc2nc(C)n(C3CCN(C(=O)C4(c5ccccc5)CC4)CC3)c2c1 | 100% | 83% | 8%
25 | COCCN1CCC(N(Cc2ccc(-c3ccc(OC(F)(F)F)cc3)cc2)C(=O)Cn2c(CCc3cccc(F)c3F)cc(=O)c3ccccc32)CC1.O=C(O)C(O)C(O)C(=O)O | 96% | 92% | 100%

Row | Compound | Inhibition (Plasmodium falciparum [1]) | Inhibition (Plasmodium falciparum [2]) | Inhibition (HepG2)
26 | Cl.Oc1ccc2ccccc2c1CNC1CCCCCC1 | 83% | 33% | 9%
27 | CCOc1cc(Cc2cnc(N)nc2N)cc(OC)c1OC | 90% | 0% | 0%
28 | Cc1nc2sccn2c1C(=O)NCCc1ccccc1Cl | 96% | 1% | 6%
29 | Cc1cc(N[C@@H](CC(C)C)C(=O)NCc2cccc(F)c2)nc(NCCc2ccccc2)n1.O=C(O)C(F)(F)F | 88% | 33% | 6%
30 | COc1ccccc1NC(=O)Nc1cccc(-c2cccc(-c3nc4cc(C(F)(F)F)ccc4[nH]3)c2)c1 | 100% | 97% | 21%
31 | O=C(N[C@H]1CCN(Cc2ccc(OCCCN3CCCCC3)cc2)C1)c1ccc(Cl)c(Cl)c1 | 100% | 36% | 27%
32 | N#Cc1ccc(N(CCOc2ccc(Cl)cc2)Cc2ccccc2C(F)(F)F)cc1C(F)(F)F | 91% | 64% | 3%
33 | Cc1noc(C)c1-c1cccc(CNCc2cccc(-c3ccc(-c4nc5ccccc5[nH]4)cc3)c2)c1.O=C(O)C(F)(F)F | 100% | 76% | 27%
34 | O=C(Nc1cccc(CN2CCN(C(=O)c3ccccc3)CC2)c1)c1cccs1.O=C(O)C(F)(F)F | 95% | 97% | 15%
35 | O=C(NCC(CCCN1CCC(c2c[nH]c3ccccc23)CC1)c1ccccc1)Nc1ccc(Cl)c(Cl)c1 (stereo not given) | 100% | 64% | 38%
36 | COc1ccc(N2CCN(CCCN3CCN(C(=O)c4ccc(/C=C/c5ccc(Cl)c(Cl)c5)cc4)CC3)CC2)c(OC)c1.O=C(O)/C=C/C(=O)O | 93% | 52% | 47%
37 | COC(=O)c1cccc(CNCc2ccc(-c3cccc(-c4nc5cccc(C)c5[nH]4)c3)cc2)c1.O=C(O)C(F)(F)F | 100% | 84% | 0%
38 | CCC[C@@H]([C@@H](CC(C)C)C(=O)N[C@@H](CCCCNC(=O)c1cccc(OC)c1)C(=O)Nc1nccs1)N(O)C=O | 100% | 99% | 5%
39 | CC(=O)Nc1cccc(C(=O)Nc2ccc(-c3ccc(-c4nc5cccc(C)c5[nH]4)s3)cc2)c1 | 93% | 20% | 94%
40 | CN1CCN(CC(=O)Nc2cccc(-c3ccc(-c4nc5cc(C(F)(F)F)ccc5[nH]4)s3)c2)CC1 | 100% | 95% | 36%
41 | CC(=O)Oc1cc(C)ccc1C1CCN(CCCCNC(=O)c2ccc(NC(=O)c3ccc(Cl)cc3)cc2)CC1 | 100% | 57% | 12%
42 | NC1=NC(c2ccccc2)(c2ccccc2)C(=O)N1Cc1ccccc1Br.O=CO | 93% | 38% | 36%
43 | O=C(O)c1cccc2c(-c3ccncc3)cccc12 | 97% | 1% | 29%
44 | COc1ccc(CN(C)Cc2cc(C(C)C)c(C)cc2O)cc1F | 98% | 98% | 1%
45 | CCOC(=O)CCCOc1cc(Cc2cnc(N)nc2N)cc(OC)c1OC | 97% | 3% | 12%
46 | CC(C)NCc1cccc(-c2ccc(NC(=O)c3ccc(F)cc3)cc2)c1.O=C(O)C(F)(F)F | 92% | 3% | 7%
47 | Cc1ccc(S(C)(=O)=O)cc1/C=C/C(=O)O | 96% | 1% | 0%
48 | O=C(NCc1ccccc1F)c1ccc(N2CCC(NCc3cccc(-n4cccn4)c3)CC2)cc1 | 89% | 3% | 9%
49 | O=C(Nc1ccccc1)NC1CCN(CCC2(c3ccc(Cl)c(Cl)c3)COCN(C(=O)c3ccccc3)C2)C1 (stereo not given) | 92% | 81% | 23%
50 | Nc1ccc(-c2nc3cc(Cc4ccc5[nH]c(-c6ccc(N)cc6)nc5c4)ccc3[nH]2)cc1 | 100% | 96% | 47%
